From PubChem
Rab9 prom act – activates the Rab9 promoter | Huh7 Rab9 promoter-luciferase reporter, luminescence, 24 h | Potency, µM (series often up to 9.22 µM), for inactives: top-dose activation, negative = inhibition, hits mostly activators | 320,000 compounds, 2.8% hits; further: % of control where 0% means no effect; nearly all actives have a fitted effect of over 60% in size
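Steps: seed 1500 Huh7 Rab9-luc cells per well, rest 2 h at 37 °C; add compound in DMSO; incubate 24 h; add luciferase reagent, 10 min ambient; read luminescence.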
SMN2 splice enh – enhancers of SMN2 splice variant expression; HEK293 SMN2-luciferase splicing reporter, luminescence, 30-36 h; Potency, µM (top dose mostly 46.1 µM), inactives show at the top dose activity change, positive = activation, actives largely listed as activators; 210,000 compounds, 2.8% hits; further: % of control where 0% means no effect; nearly all actives have a fitted effect of over 55% in size
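HEK293 cells carry an SMN2 minigene-luciferase reporter in which exon 7 inclusion puts luciferase in frame. Cells were seeded at 2000 cells/well, attached for 10-12 hours, then exposed to compounds for 30-36 hours at 37C before ONE-Glo luminescence.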
ELG1 genotox – genotoxicity induction in ELG1-luciferase HEK293T cells. HEK293T ELG1-luciferase reporter, luminescence, 16 h. Potency, µM (doses to about 46 µM), inactives show at the highest dose activity change, positive = activation, usual class: activators. 330,000 compounds, 1.3% hits. AID 504466; further: % of control where 0% means no effect; nearly all actives have a fitted effect of over 60% in size
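ELG1-luciferase HEK293T cells, 2,000/well; compound pinned in; 16 hr, 37 °C, 5% CO2; ONE-Glo, 30 min RT; luminescence on CCD imager.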
FLuc counter – firefly luciferase modulation, counter-screen for miR-21 project | P08659 | purified FLuc, Km substrates, luminescence inhibition | Potency, µM (titrated, usually from 57.5 µM), without a hit: at the top dose activity change, negative = inhibition, usual class: inhibitors | 360,000 compounds, 6.9% hits;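 further: plate controls were vehicle for no effect and reference inhibitor for full effect; nearly all actives have a fitted effect of over 55% in size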
Target sequence (P08659 whole entry, looked up): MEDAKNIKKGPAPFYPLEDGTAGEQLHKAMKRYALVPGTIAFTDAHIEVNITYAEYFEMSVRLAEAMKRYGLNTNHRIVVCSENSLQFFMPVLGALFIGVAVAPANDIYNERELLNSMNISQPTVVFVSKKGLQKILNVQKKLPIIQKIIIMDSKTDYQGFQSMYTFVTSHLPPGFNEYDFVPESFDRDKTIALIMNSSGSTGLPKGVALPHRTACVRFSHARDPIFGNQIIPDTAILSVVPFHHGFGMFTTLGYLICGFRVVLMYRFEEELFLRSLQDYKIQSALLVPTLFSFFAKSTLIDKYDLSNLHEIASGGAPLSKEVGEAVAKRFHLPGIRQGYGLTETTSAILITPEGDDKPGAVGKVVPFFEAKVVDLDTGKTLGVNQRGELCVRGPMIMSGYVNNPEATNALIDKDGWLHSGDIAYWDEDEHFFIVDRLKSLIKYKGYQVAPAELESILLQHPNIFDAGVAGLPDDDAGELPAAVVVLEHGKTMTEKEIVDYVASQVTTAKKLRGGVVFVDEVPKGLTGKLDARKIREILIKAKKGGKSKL
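Purified P. pyralis luciferase (10nM final) with 10uM D-luciferin and 10uM ATP (Km levels) in 50mM Tris acetate pH 7.5, 10mM Mg acetate, 0.01% Tween-20, 0.05% BSA; qHTS 6-point titration, ~60 µM downward; luminescence read.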
ELG1 repair inh – blocks ELG1-dependent DNA repair in HEK293T cells. HEK293T ELG1-luciferase reporter, luminescence, 16 h; DNA damage induced by 5-fluorouridine. Potency, µM (doses to about 46.1 µM), for the others: top-dose activity change, negative = inhibition, actives largely listed as inhibitors. 330,000 compounds, 2.3% hits. AID 504467; further: on the % scale 0 is the no-effect control and ±100 the full control effect; nearly all actives have a fitted effect of over 55% in size
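Step one: seed 2,000 cells per well. Step two: pin-transfer compound or DMSO alongside 5-fluorouridine. Step three: incubate 16 hr, 37 °C, 5% CO2. Step four: add ONE-Glo, wait 30 min, read luminescence.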
NPC1 promoter act – activators of NPC1 promoter; Potency, µM (doses to about 9.22 µM), for inactives: at the highest dose activation, actives largely listed as activators; 320,000 compounds, 2.4% hits; AID 485313; Huh7 NPC1 promoter luciferase reporter, 24 h; further: % of control where 0% means no effect; nearly all actives have a fitted effect of over 60% in size
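Compounds in DMSO were transferred onto Huh7 NPC1-luciferase reporter cells pre-incubated 2 h; after 24 h at 37 °C, Amplite reagent was dispensed and luminescence recorded 10 min later.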
An asterisk follows results filed as active; ? = inconclusive; . = no result given; [ ] = dose if it differs, or a comment. This is a sample that favours compounds with a hit; in the whole collection about 9.3% have one here. The call rests on the fitted dose curve; in most records, active means well fitted curve in the direction sought with a large enough effect; inconclusive means small, poorly fitted or top-dose-only effect, or another doubt; inactive means no such curve, though single readings can be large; an effect the other way counts as inactive or inconclusive. Potency means the concentration at half of the fitted maximal effect.

SMILES	Rab9 prom act	SMN2 splice enh	ELG1 genotox	FLuc counter	ELG1 repair inh	NPC1 promoter act
CC1CCCC(NC(=O)NC(=O)CCl)C1C (stereo not given)	-14.2%	-106.0%	-5.8%	1.1%	20.6µM*	-7.9%
O=C(Nc1cccnc1)c1cc(-c2ccc(Cl)cc2Cl)on1	?	.	?	0.379µM*	?	3.98µM*
CCCN(C(=O)CSc1n[nH]c(-c2ccc(OC)cc2)n1)c1c(N)n(Cc2ccccc2)c(=O)[nH]c1=O	-4.5%	.	3.1%	10.7µM*	16.1%	-2.0%
Cc1ccnc(NS(=O)(=O)c2cccc([N+](=O)[O-])c2)c1	-3.8%	.	2.9%	-0.3%	-4.0%	-1.4%
Cc1sc(NC(=O)Cc2ccc3c(c2)OCO3)nc1-c1ccc2c(c1)CCN2C(=O)c1ccccc1F	-17.8%	-56.8%	-7.9%	?	?	-7.5%
Cc1cc(=O)oc2cc(OCc3ccc(S(=O)(=O)N4CCOCC4)cc3)ccc12	-4.2%[1.84 µM]	-39.8%	-6.9%	-0.4%	-23.8%	-2.2%
CCC(C(=O)O)N1C(=O)/C(=C/C(C)=C/c2ccccc2)SC1=S (stereo not given)	3.6%	.	0.1%	-1.9%	-9.5%	-5.0%
NC(=O)c1nsc(C(=O)N(c2ccccc2F)C(C(=O)NCc2ccccc2)c2ccc(O)cc2)c1N (stereo not given)	-9.4%	.	-20.1%	0.8%	6.51µM*	-4.0%
O=C(Nc1ccccc1Cl)c1ccc(-c2ccccn2)s1	1.41µM*	.	?	3.38µM*	?	2µM*
O=C(NNC(=O)c1ccc(NC(=O)c2ccccc2)cc1)c1ccccc1	-1.0%	4.5%	18.3%	-2.8%	?	-5.7%
CC(=O)Nc1ccc(C(=O)/C=C/c2ccco2)cc1	21.6%	15.8%	11.1%	9.53µM*	?	13.0%
Cc1ccc(C(=O)OC/C(O)=C(\C#N)c2nc3ccccc3[nH]2)cc1S(=O)(=O)N1CCOCC1	-1.6%	-15.4%	-1.8%	-4.7%	?	-0.4%
CCCc1nnc(NC(=O)Cn2c(=O)oc3cc(Br)ccc32)s1	3.1%	-12.7%	0.0%	0.4%	?	1.7%
CCCCOC(=O)c1ccc(NC(=O)C2(c3cccs3)CCOCC2)cc1	.	.	.	-0.7%	.	.
COc1cccc(NC(=O)C2CCN(Cc3cnn(-c4ccccc4)c3-n3cccc3)CC2)c1	19.1%	-33.4%	-6.4%	-5.7%	18.4µM*	1.2%
CCCNS(=O)(=O)c1ccc(CCC(=O)Nc2ccc3c(c2)OCCO3)cc1	-3.1%	-20.4%	-0.2%	-5.4%	-2.4%	-2.3%
COc1cc(/C=C2\CCc3c2nc2ccccc2c3C(=O)O)cc(OC)c1OC	3.55µM*	.	23.1µM*	0.849µM*	?	2µM*
CCOc1ccc(OCC(=O)Nc2nccs2)cc1	?	5.01µM*	0.92µM*	0.953µM*	?	0.501µM*
Cc1ccc(Cn2cnc3nc4c(cc3c2=O)CC(C)CC4)cc1 (stereo not given)	.	.	.	12µM*	.	.
O=C(COC(=O)C1CCN(S(=O)(=O)c2cccc3cccnc23)CC1)c1ccc(F)cc1	-3.7%	22.9%	-0.7%	-8.1%	1.4%	1.2%
COc1ccc(NC(=O)CSc2nnc(C)n2Cc2ccccc2)cc1	-8.3%	-11.2%	-2.0%	-11.2%	5.9%	3.4%
COC(=O)c1cc(=O)n(CCc2ccc(OC)c(OC)c2)c(=Nc2ccc(F)c(Cl)c2)s1	0.0%	-24.7%	-18.4%	-0.8%	14.6µM*	-2.2%
Cc1ccc2nc(-c3ccc(-c4cccc(Cl)c4)cc3)c(NCc3ccccc3)n2c1	-0.9%	.	-2.4%	?	4.1%	2.1%
CCc1ccc(CNC(=O)C(=O)NCC2CCCO2)cc1 (stereo not given)	-7.4%	.	3.4%	-1.4%	7.6%	-0.7%
CC(C)c1ccc(-c2csc3ncnc(N4CCN(C)CC4)c23)cc1	-1.4%	.	-13.3%	0.5%	11.6µM*	3.9%
SMILES	Rab9 prom act	SMN2 splice enh	ELG1 genotox	FLuc counter	ELG1 repair inh	NPC1 promoter act
CC[C@@H]1C=C(C(=O)O)[C@H](c2ccc(Cl)cc2)N1S(=O)(=O)c1ccc(C)cc1	.	.	7.2%	.	-7.1%	.
CCOC(=O)N1CCN(C(=O)c2cccc(OC)c2O)CC1	-3.6%	-9.3%	-1.2%	5.7%	-6.7%	-4.9%
CC1(C)Oc2ccc(/C=C/C(=O)N3CCOCC3)c(O)c2C(N2CCOCC2)C1O (stereo not given)	-4.5%	20.7%	8.9%	3.1%	?	2.0%
N=C1S/C(=C\c2cccc3ccccc23)C(=O)N1c1ccc(F)cc1	-4.1%	-18.4%	-1.0%	6.5%	-22.2%	-14.3%
CC(C)Sc1nc(N)c2c3c(sc2n1)CN(C)CC3	?	11.2µM*	?	23.9µM*	?	?
CCc1cc2c(SCC(=O)NC(=O)c3cccn3C)ncnc2s1	0.4%	-21.5%	9.4%	2.4%	1.4%	2.1%
Nn1c(Nc2ccccc2)nc2sc3c(c2c1=O)CCC3	10.6%	-51.2%	?	9.53µM*	?	20.1%
CCOC(=O)Cc1csc(NC(=O)/C=C\c2ccccc2Cl)n1	?	.	7.9%	1.51µM*	4.4%	27.4%
Cc1cccc2cncc(OCc3nnc(SC(F)F)n3C)c12	-1.7%	-4.6%	-0.4%	-1.4%	?	3.8%
COc1ccccc1CNn1c(-c2cccc(C)c2)nc2ccccc2c1=O	-2.8%	-0.4%	-13.3%	5.0%	?	-0.5%
COc1ccc2c(c1)CCc1c(C(=O)NCCc3ccc(OC)c(OC)c3)noc1-2	-11.7%	-28.2%	2.0%	-0.9%	?	-0.9%
O=C(COC(=O)c1cnccn1)c1ccc(Cl)cc1	-0.2%	3.2%	2.2%	19µM*	6.3%	-5.1%
O=C(N/N=C/c1cccc([N+](=O)[O-])c1)c1ccc2c(c1)OCCO2	2.24µM*	22.4µM*	?	1.35µM*	?	3.55µM*
COc1ccc(NC(=O)c2cccc(F)c2)cc1Cl	?	?	9.2µM*	13.5µM*	?	3.55µM*
CC(NC(=O)C1=Cc2ccccc2OC1)c1ccccc1 (stereo not given)	.	.	.	-3.0%	.	.
Cc1nc2ccccc2n1CC(=O)NC1CCCCCC1	-17.9%	.	-7.6%	-1.5%	14.6µM*	-1.8%
CC1(C)Cc2nc3nc(SCC(=O)NCc4ccccc4)n(-c4ccccc4)c(=O)c3cc2CO1	5.7%	2.7%	-1.5%	4.1%	?	-4.4%
Cc1ccc(C)c(N2CCN(C(=O)C3CCN(S(=O)(=O)c4c(C)noc4C)CC3)CC2)c1	-27.7%	.	-4.9%	-0.2%	11.6µM*	-17.1%
Oc1ccccc1-c1cc(-c2ccc(F)cc2)n[nH]1	6.9%	.	5.8µM*	3.38µM*	?	?
CC(C)NC(=O)c1onc(CSc2ccc(F)cc2)c1C(=O)O	0.9%	-4.5%	-1.9%	-15.6%	10.5%	1.4%
CCn1c2ccccc2c2cc(NC(=O)COC(=O)c3ccc(NC(=O)CC#N)cc3)ccc21	-0.7%	.	23.1µM*	13.7%	?	-2.0%
